Test results reported in the supplement of paper PMC6992640.
± gives the standard deviation of the averaged measurements.

Experiments:
Experiment in all cases: cell viability (% of vehicle); higher = less cytotoxic
Settings in all cases: 10 µM; 72 h
[1] = system: HCI01 (cells of a triple-negative basal-like breast cancer xenograft)
[2] = system: HCI03 (cells of an ER-positive luminal breast cancer xenograft)
[3] = system: HCI09 (cells of a triple-negative luminal androgen receptor type breast cancer xenograft)
[4] = system: HCI11 (cells of an ER-positive luminal breast cancer xenograft)
[5] = system: HCI13 (cells of an ER-positive luminal breast cancer xenograft)
[6] = system: HCI16 (cells of a triple-negative basal-like breast cancer xenograft)
[7] = system: UCD52 (cells of a triple-negative basal-like breast cancer xenograft)
[8] = system: WHIM2 (cells of a triple-negative basal-like breast cancer xenograft)
[9] = system: WHIM30 (cells of a triple-negative basal-like breast cancer xenograft)
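Also: PDX cells carrying CMV promoter-driven luciferase, viability read as total photon flux per second by IVIS imaging following D-luciferin, vehicle control 0.1% DMSO.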

COc1nc(C)cnc1NS(=O)(=O)c1cccnc1-c1ccc(-c2nnco2)cc1 [Zibotentan (ZD4054)]
cell viability [1]: 122 ± 15 | cell viability [2]: 116 | cell viability [3]: 105 ± 9.6 | cell viability [4]: 117 | cell viability [5]: 125 ± 12 | cell viability [6]: 125 | cell viability [7]: 97.9 ± 1.1 | cell viability [8]: 85.7 ± 3.5 | cell viability [9]: 139 ± 6.9

CCC(C)C(=O)OC1CCC=C2C=CC(C)C(CCC3CC(O)CC(=O)O3)C21 (stereo not given) [Mevastatin]
cell viability [1]: 129 ± 20 | cell viability [2]: 119 | cell viability [3]: 87.8 ± 22 | cell viability [4]: 120 | cell viability [5]: 92.7 ± 24 | cell viability [6]: 132 | cell viability [7]: 54.2 ± 10 | cell viability [8]: 86.8 ± 15 | cell viability [9]: 136 ± 4.6

Cc1[nH]c(=O)c(C#N)cc1-c1ccncc1 [Milrinone]
cell viability [1]: 124 ± 0.28 | cell viability [2]: 117 | cell viability [3]: 96.6 ± 32 | cell viability [4]: 102 | cell viability [5]: 98 ± 13 | cell viability [6]: 94 | cell viability [7]: 90.5 ± 4.6 | cell viability [8]: 101 ± 10 | cell viability [9]: 106 ± 18

CC(C)C1C(=O)NC(CCCN=C(N)N)C(=O)NCC(=O)NC(CC(=O)O)C(=O)NC(Cc2ccccc2)C(=O)N1C (stereo not given) [Cilengitide]
cell viability [1]: 114 ± 9.1 | cell viability [2]: 76.7 | cell viability [3]: 125 ± 49 | cell viability [4]: 97.4 | cell viability [5]: 124 ± 12 | cell viability [6]: 91 | cell viability [7]: 84.4 ± 5.5 | cell viability [8]: 94.1 ± 6.8 | cell viability [9]: 143 ± 14

COc1ccc(C2Sc3ccccc3N(CCN(C)C)C(=O)C2OC(C)=O)cc1.Cl (stereo not given) [Diltiazem HCl]
cell viability [1]: 81.5 ± 45 | cell viability [2]: 123 | cell viability [3]: 85.4 ± 4 | cell viability [4]: 88.9 | cell viability [5]: 95.5 ± 7.5 | cell viability [6]: 108 | cell viability [7]: 72.3 ± 5.6 | cell viability [8]: 93 ± 22 | cell viability [9]: 131 ± 15

Cc1cccc(C)c1OCC(C)N.Cl (stereo not given) [Mexiletine HCl]
cell viability [1]: 127 ± 27 | cell viability [2]: 110 | cell viability [3]: 120 ± 46 | cell viability [4]: 123 | cell viability [5]: 122 ± 26 | cell viability [6]: 188 | cell viability [7]: 120 ± 7 | cell viability [8]: 129 ± 14 | cell viability [9]: 147 ± 1.7

Cc1cnc(C(=O)NCCc2ccc(S(=O)(=O)NC(=O)NC3CCCCC3)cc2)cn1 [Glipizide]
cell viability [1]: 104 ± 16 | cell viability [2]: 128 | cell viability [3]: 106 ± 16 | cell viability [4]: 108 | cell viability [5]: 93.1 ± 1.8 | cell viability [6]: 99.1 | cell viability [7]: 83.6 ± 5.6 | cell viability [8]: 87.2 ± 11 | cell viability [9]: 138 ± 12

Clc1ccc(C(c2ccccc2Cl)C(Cl)Cl)cc1 (stereo not given) [Mitotane (Lsodren)]
cell viability [1]: 127 ± 3.6 | cell viability [2]: 112 | cell viability [3]: 148 ± 59 | cell viability [4]: 107 | cell viability [5]: 91.2 ± 3.4 | cell viability [6]: 121 | cell viability [7]: 97.871 ± 0.035 | cell viability [8]: 96.3 ± 24 | cell viability [9]: 142 ± 11

CC(C)(C(=O)O)c1ccc(C(O)CCCN2CCC(C(O)(c3ccccc3)c3ccccc3)CC2)cc1.Cl (stereo not given) [Fexofenadine HCl]
cell viability [1]: 127 ± 32 | cell viability [2]: 129 | cell viability [3]: 115 ± 1.6 | cell viability [4]: 96.4 | cell viability [5]: 131 ± 6.2 | cell viability [6]: 120 | cell viability [7]: 87.7 ± 9.4 | cell viability [8]: 84.5 ± 14 | cell viability [9]: 108 ± 14

CC(=O)O[C@H]1C[C@@]2(C)[C@@H](C[C@@H](O)[C@H]3[C@@]4(C)CC[C@@H](O)[C@@H](C)[C@@H]4CC[C@@]32C)/C1=C(\CCC=C(C)C)C(=O)[O-].[Na+] [Fusidic Acid (sodium salt)]
cell viability [1]: 97.1 ± 30 | cell viability [2]: 116 | cell viability [3]: 112 ± 21 | cell viability [4]: 81.6 | cell viability [5]: 129 ± 2.5 | cell viability [6]: 121 | cell viability [7]: 111 ± 3.2 | cell viability [8]: 88.3 ± 15 | cell viability [9]: 149 ± 19

Cl.NCCc1ccc(O)c(O)c1 [Dopamine HCl]
cell viability [1]: 112 ± 25 | cell viability [2]: 103 | cell viability [3]: 113 ± 37 | cell viability [4]: 84.4 | cell viability [5]: 59 ± 2.7 | cell viability [6]: 125 | cell viability [7]: 93.6 ± 0.5 | cell viability [8]: 56 ± 2.1 | cell viability [9]: 128 ± 6.4

COc1c(N2CC3CCCNC3C2)c(F)cc2c(=O)c(C(=O)O)cn(C3CC3)c12.Cl (stereo not given) [Moxifloxacin HCl]
cell viability [1]: 132 ± 5.7 | cell viability [2]: 124 | cell viability [3]: 97.1 ± 3.3 | cell viability [4]: 120 | cell viability [5]: 113 ± 14 | cell viability [6]: 114 | cell viability [7]: 133 ± 11 | cell viability [8]: 92.3 ± 8.9 | cell viability [9]: 134 ± 16

CCN(CC)C(=O)C1(c2ccccc2)CC1CN.Cl (stereo not given) [Milnacipran HCl]
cell viability [1]: 68.6 ± 44 | cell viability [2]: 137 | cell viability [3]: 96.4 ± 9.2 | cell viability [4]: 98.1 | cell viability [5]: 127 ± 14 | cell viability [6]: 105 | cell viability [7]: 86.4 ± 1.7 | cell viability [8]: 93.8 ± 47

CC(C)=CCCC(C)=CCCC(C)=CCSc1ccccc1C(=O)O [Salirasib]
cell viability [1]: 69.5 ± 50 | cell viability [2]: 112 | cell viability [3]: 95.6 ± 7.4 | cell viability [4]: 97.9 | cell viability [5]: 84.5 ± 4.3 | cell viability [6]: 103 | cell viability [7]: 95.5 ± 4.6 | cell viability [8]: 39.5 ± 1.3 | cell viability [9]: 120 ± 15

Cc1cn(C2CC(N=[N+]=[N-])C(CO)O2)c(=O)[nH]c1=O (stereo not given) [Zidovudine]
cell viability [1]: 104 ± 3.4 | cell viability [2]: 160 | cell viability [3]: 116 ± 1.2 | cell viability [4]: 101 | cell viability [5]: 124 ± 7.2 | cell viability [6]: 143 | cell viability [7]: 123 ± 16 | cell viability [8]: 98.22 ± 0.63 | cell viability [9]: 144 ± 7.7

CS(=O)(=O)CCNCc1ccc(-c2ccc3ncnc(Nc4ccc(OCc5cccc(F)c5)c(Cl)c4)c3c2)o1 [Lapatinib]
cell viability [1]: 112 ± 63 | cell viability [2]: 45.4 | cell viability [3]: 39.3 ± 17 | cell viability [4]: 98.8 | cell viability [5]: 42.2 ± 0.47 | cell viability [6]: 168 | cell viability [7]: 51.2 ± 3.6 | cell viability [8]: 40.7 ± 5.3

Cl.Cl.Clc1ccc(Nc2nnc(Cc3ccncc3)c3ccccc23)cc1 [Vatalanib (PTK787) 2HCl]
cell viability [1]: 136 ± 53 | cell viability [2]: 104 | cell viability [3]: 54.7 ± 2.1 | cell viability [4]: 92.3 | cell viability [5]: 45.8 ± 8.3 | cell viability [6]: 76.5 | cell viability [7]: 55.4 ± 5 | cell viability [8]: 46 ± 19 | cell viability [9]: 93.2 ± 2.6

CC(CCc1ccccc1)NCC(O)c1ccc(O)c(C(N)=O)c1.Cl (stereo not given) [Labetalol HCl]
cell viability [1]: 101 ± 12 | cell viability [2]: 106 | cell viability [3]: 95.8 ± 9.3 | cell viability [4]: 104 | cell viability [5]: 105 ± 7.3 | cell viability [6]: 112 | cell viability [7]: 85.7 ± 7 | cell viability [8]: 110 ± 15 | cell viability [9]: 111 ± 13

Cl.O=C1Cc2cc(CCN3CCN(c4nsc5ccccc45)CC3)c(Cl)cc2N1 [Ziprasidone HCl]
cell viability [1]: 45.7 ± 12 | cell viability [2]: 78.6 | cell viability [3]: 33.8 ± 21 | cell viability [4]: 57.8 | cell viability [5]: 45.9 ± 5.8 | cell viability [6]: 46.5 | cell viability [7]: 130 ± 9.5 | cell viability [8]: 38.1 ± 5.7 | cell viability [9]: 123 ± 11

NCC1OC(OC2C(N)CC(N)C(OC3OC(CO)C(O)C(N)C3O)C2O)C(N)CC1O (stereo not given) [Tobramycin]
cell viability [1]: 112 ± 23 | cell viability [2]: 124 | cell viability [3]: 98.5 ± 5.4 | cell viability [4]: 83.1 | cell viability [5]: 58 ± 9.4 | cell viability [6]: 88 | cell viability [7]: 85.3 ± 6.8 | cell viability [8]: 122 ± 32 | cell viability [9]: 123 ± 5.3

CC(C)(C)NC(=O)C1CCC2C3CCC4NC(=O)C=CC4(C)C3CCC12C (stereo not given) [Finasteride]
cell viability [1]: 136 ± 20 | cell viability [2]: 115 | cell viability [3]: 103 ± 8.5 | cell viability [4]: 125 | cell viability [5]: 96.2 ± 4.9 | cell viability [6]: 99.8 | cell viability [7]: 81.1 ± 1.1 | cell viability [8]: 94 ± 1.5 | cell viability [9]: 156 ± 18

CC(C)C(N)C(=O)OCCOCn1cnc2c(=O)nc(N)[nH]c21.Cl (stereo not given) [Valaciclovir HCl]
cell viability [1]: 71.5 ± 40 | cell viability [2]: 128 | cell viability [3]: 94.3 ± 3 | cell viability [4]: 88.8 | cell viability [5]: 94.7 ± 8.2 | cell viability [6]: 106 | cell viability [7]: 91.8 ± 12 | cell viability [8]: 102 ± 19 | cell viability [9]: 169 ± 13

CO[C@H]1O[C@@H]2O[C@@]3(C)CC[C@H]4[C@H](C)CC[C@@H]([C@H]1C)[C@@]24OO3 [Artemether (SM-224)]
cell viability [1]: 102 ± 17 | cell viability [2]: 111 | cell viability [3]: 79.3 ± 25 | cell viability [4]: 74.7 | cell viability [5]: 84.1 ± 3.5 | cell viability [6]: 123 | cell viability [7]: 77 ± 4.6 | cell viability [8]: 117 ± 3.2 | cell viability [9]: 99.8 ± 3.1

O=C(CS(=O)Cc1ccco1)NCC=CCOc1cc(CN2CCCCC2)ccn1 (stereo not given) [Lafutidine]
cell viability [1]: 137 ± 32 | cell viability [2]: 136 | cell viability [3]: 107 ± 3.1 | cell viability [4]: 108 | cell viability [5]: 190 ± 46 | cell viability [6]: 119 | cell viability [7]: 89.1 ± 3.8 | cell viability [8]: 88.6 ± 19 | cell viability [9]: 114 ± 2

CCCC(CCC)C(=O)O.CCCC(CCC)C(=O)[O-].[Na+] [Divalproex Sodium]
cell viability [1]: 112 ± 1.5 | cell viability [2]: 116 | cell viability [3]: 96.4 ± 23 | cell viability [4]: 111 | cell viability [5]: 114 ± 41 | cell viability [6]: 94.5 | cell viability [7]: 86.1 ± 2.9 | cell viability [8]: 80.1 ± 16 | cell viability [9]: 90.4 ± 14

Nc1ccc(C(=O)NCC(=O)[O-])cc1.[Na+] [Sodium 4-amiropparaty Hyalrate]
cell viability [1]: 107.1 ± 0.65 | cell viability [2]: 109 | cell viability [3]: 122 ± 35 | cell viability [4]: 110 | cell viability [5]: 112 ± 12 | cell viability [6]: 107 | cell viability [7]: 91.5 ± 8.8 | cell viability [8]: 95.4 ± 6 | cell viability [9]: 171 ± 21

COc1cc(CNC(=O)CCCCC=CC(C)C)ccc1O [Capsaicin]
cell viability [1]: 105 ± 8.6 | cell viability [2]: 120 | cell viability [3]: 75.8 ± 1.6 | cell viability [4]: 90.6 | cell viability [5]: 101 ± 17 | cell viability [6]: 82.4 | cell viability [7]: 78.3 ± 5.6 | cell viability [8]: 90.1 ± 21 | cell viability [9]: 108 ± 12

O=C1C(CCC(O)c2ccc(F)cc2)C(c2ccc(O)cc2)N1c1ccc(F)cc1 (stereo not given) [Ezetimibe]
cell viability [1]: 109 ± 6.1 | cell viability [2]: 102 | cell viability [3]: 86.6 ± 20 | cell viability [4]: 92.5 | cell viability [5]: 121 ± 3.4 | cell viability [6]: 97.3 | cell viability [7]: 81.4 ± 3.2 | cell viability [8]: 96 ± 5.4 | cell viability [9]: 100 ± 5.3
